Assays:
Assay in all cases: DAPPL (digital affinity profiling via proximity ligation, sequencing); 10 mM Tris-HCl pH 7.5, 50 mM NaCl, 1 mM DTT, 4% glycerol, room temperature, 30 min; GST-TFs on glutathione beads, 16-mer random dsDNA library, 0.1% formaldehyde crosslink after washing; high values mean tight binding
Settings in all cases: protein: recombinant; tags: N-terminal GST; dsDNA, one strand shown
FLI1 = molecular target: T1, FLI1 (Homo sapiens, UniProt Q01543 1-452)
T1 sequence: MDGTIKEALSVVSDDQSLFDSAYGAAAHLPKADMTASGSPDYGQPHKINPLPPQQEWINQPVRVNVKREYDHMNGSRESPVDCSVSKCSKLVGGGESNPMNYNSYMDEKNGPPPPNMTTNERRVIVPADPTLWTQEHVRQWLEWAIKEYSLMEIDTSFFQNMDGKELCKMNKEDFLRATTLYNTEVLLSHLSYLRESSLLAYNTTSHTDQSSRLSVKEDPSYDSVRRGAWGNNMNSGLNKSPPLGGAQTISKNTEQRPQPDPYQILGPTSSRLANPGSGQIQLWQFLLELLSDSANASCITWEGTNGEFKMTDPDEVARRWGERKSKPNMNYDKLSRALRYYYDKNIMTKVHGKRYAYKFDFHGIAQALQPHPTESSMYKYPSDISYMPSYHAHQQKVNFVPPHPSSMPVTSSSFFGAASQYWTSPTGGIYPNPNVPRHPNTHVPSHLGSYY
Outline: (§1)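 Human transcription factors carrying a GST fusion were produced in yeast, bound to glutathione beads, tagged with DNA barcodes and pooled together with a tag-only sample. Each pool was held with 200 nmole of a random double-stranded 16-mer DNA library in Tris/NaCl/DTT/glycerol buffer for 30 min at room temperature, then washed, crosslinked in 0.1% formaldehyde, proximity-ligated with BsaI/T4 ligase (1 h, 37 °C), PCR-amplified and sequenced on an Illumina NextSeq500. Binding signal is the read frequency of each hexamer for a given factor divided by its frequency in the tag-only sample.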

ELK1 = molecular target: T2, ELK1 (Homo sapiens, UniProt P19419 1-428)
T2 sequence: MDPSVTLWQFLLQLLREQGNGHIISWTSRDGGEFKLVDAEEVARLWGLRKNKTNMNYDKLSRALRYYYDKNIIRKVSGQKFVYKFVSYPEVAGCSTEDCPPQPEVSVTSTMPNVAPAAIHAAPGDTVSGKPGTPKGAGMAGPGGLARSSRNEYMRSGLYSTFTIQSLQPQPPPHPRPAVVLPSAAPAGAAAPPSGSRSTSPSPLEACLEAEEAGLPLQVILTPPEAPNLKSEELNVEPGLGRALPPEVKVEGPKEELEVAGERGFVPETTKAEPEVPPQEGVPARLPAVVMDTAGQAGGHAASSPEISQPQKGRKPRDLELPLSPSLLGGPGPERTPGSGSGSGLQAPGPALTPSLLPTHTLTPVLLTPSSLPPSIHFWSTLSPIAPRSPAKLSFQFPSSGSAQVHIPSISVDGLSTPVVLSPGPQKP
Outline: as §1

GABPA = molecular target: T3, GABPA (Homo sapiens, UniProt Q06546 1-454)
T3 sequence: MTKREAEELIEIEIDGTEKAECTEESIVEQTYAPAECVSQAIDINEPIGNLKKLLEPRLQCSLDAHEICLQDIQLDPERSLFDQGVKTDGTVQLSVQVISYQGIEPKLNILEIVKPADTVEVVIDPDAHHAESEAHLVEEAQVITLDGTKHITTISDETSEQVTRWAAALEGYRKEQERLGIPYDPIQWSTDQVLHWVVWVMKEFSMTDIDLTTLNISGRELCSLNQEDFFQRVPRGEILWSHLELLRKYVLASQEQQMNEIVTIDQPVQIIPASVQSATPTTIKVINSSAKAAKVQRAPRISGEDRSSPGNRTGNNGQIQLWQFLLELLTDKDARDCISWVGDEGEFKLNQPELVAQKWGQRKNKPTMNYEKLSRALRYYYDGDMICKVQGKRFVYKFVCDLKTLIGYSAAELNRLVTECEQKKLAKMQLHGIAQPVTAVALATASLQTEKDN
Outline: as §1

ERG = molecular target: T4, ERG (Homo sapiens, UniProt P11308 1-479)
T4 sequence: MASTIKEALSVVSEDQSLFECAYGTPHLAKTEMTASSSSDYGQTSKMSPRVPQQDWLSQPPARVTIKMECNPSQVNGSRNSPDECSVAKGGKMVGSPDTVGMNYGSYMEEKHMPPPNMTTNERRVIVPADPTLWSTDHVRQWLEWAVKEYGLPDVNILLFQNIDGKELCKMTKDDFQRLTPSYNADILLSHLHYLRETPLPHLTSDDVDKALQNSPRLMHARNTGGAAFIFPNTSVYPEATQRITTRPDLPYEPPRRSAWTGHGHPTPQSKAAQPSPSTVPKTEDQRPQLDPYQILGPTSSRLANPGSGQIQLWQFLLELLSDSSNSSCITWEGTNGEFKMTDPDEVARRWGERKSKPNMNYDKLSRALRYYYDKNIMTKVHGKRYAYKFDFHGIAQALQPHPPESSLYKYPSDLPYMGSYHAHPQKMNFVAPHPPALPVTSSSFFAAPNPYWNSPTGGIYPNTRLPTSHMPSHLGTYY
Outline: as §1

ELF1 = ELF1 (Homo sapiens, UniProt P32519 1-619)
Outline: as §1

EHF = molecular target: T5, EHF (Homo sapiens, UniProt Q9NZC4 1-300)
T5 sequence: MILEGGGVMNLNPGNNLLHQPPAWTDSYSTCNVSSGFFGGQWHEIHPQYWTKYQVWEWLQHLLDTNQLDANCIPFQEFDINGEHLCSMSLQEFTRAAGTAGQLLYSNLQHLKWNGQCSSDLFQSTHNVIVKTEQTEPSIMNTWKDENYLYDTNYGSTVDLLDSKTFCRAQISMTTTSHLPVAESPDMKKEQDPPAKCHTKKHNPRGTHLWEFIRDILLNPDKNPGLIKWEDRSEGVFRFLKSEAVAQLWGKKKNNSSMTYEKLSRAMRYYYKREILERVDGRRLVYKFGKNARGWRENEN
Outline: as §1

SPI1 = SPI1 (Homo sapiens, UniProt P17947 1-270)
Outline: as §1

SPIB = SPIB (Homo sapiens, UniProt Q01892 1-262)
Outline: as §1

ELK3 = molecular target: T6, ELK3 (Homo sapiens, UniProt P41970 1-407)
T6 sequence: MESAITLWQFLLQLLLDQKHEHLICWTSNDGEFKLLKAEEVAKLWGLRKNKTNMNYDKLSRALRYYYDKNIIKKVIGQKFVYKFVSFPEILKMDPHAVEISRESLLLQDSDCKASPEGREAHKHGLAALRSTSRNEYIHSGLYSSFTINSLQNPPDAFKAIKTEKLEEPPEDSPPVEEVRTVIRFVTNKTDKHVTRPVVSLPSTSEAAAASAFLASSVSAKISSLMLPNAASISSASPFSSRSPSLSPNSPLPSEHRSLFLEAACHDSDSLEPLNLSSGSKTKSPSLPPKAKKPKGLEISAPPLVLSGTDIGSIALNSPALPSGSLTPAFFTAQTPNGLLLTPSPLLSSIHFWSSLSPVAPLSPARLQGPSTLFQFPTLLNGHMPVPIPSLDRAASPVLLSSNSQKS
Outline: as §1

FEV = molecular target: T7, FEV (Homo sapiens, UniProt Q99581 1-238)
T7 sequence: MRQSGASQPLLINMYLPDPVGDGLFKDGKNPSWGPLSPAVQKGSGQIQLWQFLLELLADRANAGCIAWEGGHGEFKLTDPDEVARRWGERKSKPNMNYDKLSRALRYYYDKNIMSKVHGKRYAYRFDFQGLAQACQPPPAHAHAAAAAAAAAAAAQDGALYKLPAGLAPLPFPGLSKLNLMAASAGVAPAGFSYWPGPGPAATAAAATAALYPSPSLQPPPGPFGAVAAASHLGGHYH
Outline: as §1

ETV5 = ETV5 (Homo sapiens, UniProt P41161 1-510)
Outline: as §1

SPIC = molecular target: T8, SPIC (Homo sapiens, UniProt Q8N5J4 1-248)
T8 sequence: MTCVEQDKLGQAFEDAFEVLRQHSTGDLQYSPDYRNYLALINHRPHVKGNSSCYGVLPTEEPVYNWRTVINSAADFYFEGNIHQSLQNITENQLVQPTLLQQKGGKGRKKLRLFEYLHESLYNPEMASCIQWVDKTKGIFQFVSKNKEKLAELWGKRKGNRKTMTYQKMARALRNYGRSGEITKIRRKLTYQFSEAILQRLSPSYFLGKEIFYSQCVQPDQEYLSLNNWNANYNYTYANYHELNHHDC
Outline: as §1

ELF4 = ELF4 (Homo sapiens, UniProt Q99607 1-663)
Outline: as §1

ELK4 = molecular target: T9, ELK4 (Homo sapiens, UniProt P28324-2 1-405)
T9 sequence: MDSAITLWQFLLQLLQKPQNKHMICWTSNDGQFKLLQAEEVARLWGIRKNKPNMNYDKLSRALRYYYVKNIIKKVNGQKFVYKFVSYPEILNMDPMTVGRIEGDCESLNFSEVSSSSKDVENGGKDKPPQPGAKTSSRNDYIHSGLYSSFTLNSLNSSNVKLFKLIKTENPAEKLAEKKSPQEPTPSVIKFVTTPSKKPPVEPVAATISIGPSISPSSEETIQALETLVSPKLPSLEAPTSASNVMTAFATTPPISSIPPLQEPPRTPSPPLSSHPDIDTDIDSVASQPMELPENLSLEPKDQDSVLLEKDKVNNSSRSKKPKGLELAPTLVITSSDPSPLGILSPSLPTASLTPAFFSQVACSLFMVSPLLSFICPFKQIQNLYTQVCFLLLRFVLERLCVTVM
Outline: as §1

ELF3 = molecular target: T10, ELF3 (Homo sapiens, UniProt P78545 1-371)
T10 sequence: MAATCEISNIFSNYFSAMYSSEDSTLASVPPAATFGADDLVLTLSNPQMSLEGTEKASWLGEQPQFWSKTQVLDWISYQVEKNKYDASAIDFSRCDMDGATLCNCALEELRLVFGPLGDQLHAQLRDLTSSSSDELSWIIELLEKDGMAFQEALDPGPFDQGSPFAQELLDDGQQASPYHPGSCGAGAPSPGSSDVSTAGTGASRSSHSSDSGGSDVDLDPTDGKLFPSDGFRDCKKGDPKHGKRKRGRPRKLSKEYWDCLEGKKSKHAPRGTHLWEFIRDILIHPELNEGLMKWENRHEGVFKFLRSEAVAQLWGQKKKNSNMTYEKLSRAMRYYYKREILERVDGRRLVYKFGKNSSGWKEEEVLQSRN
Outline: as §1

ETV1 = ETV1 (Homo sapiens, UniProt P50549 1-477)
Outline: as §1

Sequence of SPIB (Q01892 whole entry): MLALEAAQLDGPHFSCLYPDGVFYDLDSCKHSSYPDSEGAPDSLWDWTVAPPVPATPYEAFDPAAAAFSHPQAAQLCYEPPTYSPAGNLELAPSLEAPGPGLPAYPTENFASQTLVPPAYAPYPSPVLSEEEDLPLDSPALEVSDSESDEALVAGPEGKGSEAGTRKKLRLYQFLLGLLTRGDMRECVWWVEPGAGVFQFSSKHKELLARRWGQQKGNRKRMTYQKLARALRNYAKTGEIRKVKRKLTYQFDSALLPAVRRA
Sequence of ETV1 (P50549 whole entry): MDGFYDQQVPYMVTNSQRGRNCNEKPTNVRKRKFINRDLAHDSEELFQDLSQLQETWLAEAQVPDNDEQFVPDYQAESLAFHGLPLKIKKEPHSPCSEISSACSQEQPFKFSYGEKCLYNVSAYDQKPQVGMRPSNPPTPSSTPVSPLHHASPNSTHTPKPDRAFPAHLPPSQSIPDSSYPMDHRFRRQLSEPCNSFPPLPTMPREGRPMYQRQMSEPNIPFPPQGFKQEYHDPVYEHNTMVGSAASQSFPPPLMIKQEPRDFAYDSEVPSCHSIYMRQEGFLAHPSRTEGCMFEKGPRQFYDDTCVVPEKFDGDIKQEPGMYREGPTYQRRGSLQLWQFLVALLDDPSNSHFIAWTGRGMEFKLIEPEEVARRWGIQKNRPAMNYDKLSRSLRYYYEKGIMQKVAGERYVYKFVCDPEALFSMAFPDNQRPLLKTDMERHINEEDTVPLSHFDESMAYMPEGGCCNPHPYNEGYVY
Sequence of ETV5 (P41161 whole entry): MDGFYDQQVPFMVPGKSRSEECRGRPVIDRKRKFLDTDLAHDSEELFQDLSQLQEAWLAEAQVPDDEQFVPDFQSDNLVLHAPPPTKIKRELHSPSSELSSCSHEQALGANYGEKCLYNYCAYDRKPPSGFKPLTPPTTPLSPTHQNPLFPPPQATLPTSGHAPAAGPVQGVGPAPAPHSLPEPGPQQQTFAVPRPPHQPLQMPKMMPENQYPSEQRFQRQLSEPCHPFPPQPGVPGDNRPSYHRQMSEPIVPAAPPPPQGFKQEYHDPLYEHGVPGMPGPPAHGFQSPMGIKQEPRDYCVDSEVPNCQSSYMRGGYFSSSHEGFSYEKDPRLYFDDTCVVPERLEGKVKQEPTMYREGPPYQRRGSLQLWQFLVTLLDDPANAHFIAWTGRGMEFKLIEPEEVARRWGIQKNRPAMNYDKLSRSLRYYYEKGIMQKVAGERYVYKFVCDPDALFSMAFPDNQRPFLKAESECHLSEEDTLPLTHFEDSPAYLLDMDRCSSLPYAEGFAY
Sequence of ELF1 (P32519 whole entry): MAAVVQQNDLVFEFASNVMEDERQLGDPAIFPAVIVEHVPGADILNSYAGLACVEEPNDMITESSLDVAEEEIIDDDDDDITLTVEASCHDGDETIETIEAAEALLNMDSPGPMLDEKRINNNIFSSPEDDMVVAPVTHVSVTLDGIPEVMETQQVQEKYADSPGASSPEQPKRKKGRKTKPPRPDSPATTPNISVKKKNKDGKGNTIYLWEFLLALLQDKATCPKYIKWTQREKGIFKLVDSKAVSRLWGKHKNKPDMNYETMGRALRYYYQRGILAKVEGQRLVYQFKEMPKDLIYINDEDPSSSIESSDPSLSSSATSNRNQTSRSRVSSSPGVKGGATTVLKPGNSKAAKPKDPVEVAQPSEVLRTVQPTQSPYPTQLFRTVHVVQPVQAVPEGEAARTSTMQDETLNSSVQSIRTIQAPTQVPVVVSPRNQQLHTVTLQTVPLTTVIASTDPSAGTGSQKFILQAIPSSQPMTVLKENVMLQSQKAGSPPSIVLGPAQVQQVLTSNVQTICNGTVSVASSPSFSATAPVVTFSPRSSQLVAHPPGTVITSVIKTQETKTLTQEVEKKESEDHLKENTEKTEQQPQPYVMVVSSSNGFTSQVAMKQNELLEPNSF
Sequence of ELF4 (Q99607 whole entry): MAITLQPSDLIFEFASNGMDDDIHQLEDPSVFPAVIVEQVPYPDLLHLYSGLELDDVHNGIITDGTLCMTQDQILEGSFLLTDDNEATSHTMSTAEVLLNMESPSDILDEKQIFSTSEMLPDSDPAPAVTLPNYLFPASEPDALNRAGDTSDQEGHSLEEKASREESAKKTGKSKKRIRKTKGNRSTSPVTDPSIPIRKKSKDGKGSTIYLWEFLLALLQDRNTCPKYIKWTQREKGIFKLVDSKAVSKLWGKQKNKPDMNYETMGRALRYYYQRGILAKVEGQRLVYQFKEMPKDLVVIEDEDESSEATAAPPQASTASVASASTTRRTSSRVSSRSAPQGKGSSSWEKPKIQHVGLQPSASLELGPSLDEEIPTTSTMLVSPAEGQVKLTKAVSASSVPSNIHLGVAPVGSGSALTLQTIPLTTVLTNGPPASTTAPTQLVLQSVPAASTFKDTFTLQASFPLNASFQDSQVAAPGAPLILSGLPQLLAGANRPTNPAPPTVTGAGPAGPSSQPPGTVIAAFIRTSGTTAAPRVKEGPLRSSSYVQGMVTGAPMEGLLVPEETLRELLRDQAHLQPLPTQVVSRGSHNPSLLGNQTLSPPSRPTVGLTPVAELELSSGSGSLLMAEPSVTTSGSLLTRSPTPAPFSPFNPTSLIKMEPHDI

| Sequence | binding signal (FLI1) | binding signal (ELK1) | binding signal (GABPA) | binding signal (ERG) | binding signal (ELF1) | binding signal (EHF) | binding signal (SPI1) | binding signal (SPIB) | binding signal (ELK3) | binding signal (FEV) | binding signal (ETV5) | binding signal (SPIC) | binding signal (ELF4) | binding signal (ELK4) | binding signal (ELF3) | binding signal (ETV1) |
| --- | --- | --- | --- | --- | --- | --- | --- | --- | --- | --- | --- | --- | --- | --- | --- | --- |
| ACAATG | 1.1 fold enrichment (6-mer frequency, TF over GST control) | 1.06 fold enrichment (6-mer frequency, TF over GST control) | 1.17 fold enrichment (6-mer frequency, TF over GST control) | 1.14 fold enrichment (6-mer frequency, TF over GST control) | 1.15 fold enrichment (6-mer frequency, TF over GST control) | 1.09 fold enrichment (6-mer frequency, TF over GST control) | 1.06 fold enrichment (6-mer frequency, TF over GST control) | 1.16 fold enrichment (6-mer frequency, TF over GST control) | 1.08 fold enrichment (6-mer frequency, TF over GST control) | 1.08 fold enrichment (6-mer frequency, TF over GST control) | 1.11 fold enrichment (6-mer frequency, TF over GST control) | 1.08 fold enrichment (6-mer frequency, TF over GST control) | 1.13 fold enrichment (6-mer frequency, TF over GST control) | 1.16 fold enrichment (6-mer frequency, TF over GST control) | 1.17 fold enrichment (6-mer frequency, TF over GST control) | 1.07 fold enrichment (6-mer frequency, TF over GST control) |
| GGGCTC | 1.21 fold enrichment (6-mer frequency, TF over GST control) | 1.24 fold enrichment (6-mer frequency, TF over GST control) | 1.32 fold enrichment (6-mer frequency, TF over GST control) | 1.17 fold enrichment (6-mer frequency, TF over GST control) | 1.2 fold enrichment (6-mer frequency, TF over GST control) | 1.03 fold enrichment (6-mer frequency, TF over GST control) | 1.11 fold enrichment (6-mer frequency, TF over GST control) | 1.26 fold enrichment (6-mer frequency, TF over GST control) | 1.22 fold enrichment (6-mer frequency, TF over GST control) | 1.15 fold enrichment (6-mer frequency, TF over GST control) | 1.18 fold enrichment (6-mer frequency, TF over GST control) | 1.19 fold enrichment (6-mer frequency, TF over GST control) | 1.26 fold enrichment (6-mer frequency, TF over GST control) | 1.09 fold enrichment (6-mer frequency, TF over GST control) | 1.19 fold enrichment (6-mer frequency, TF over GST control) | 1.29 fold enrichment (6-mer frequency, TF over GST control) |

— publication PMC7862700, “An all-to-all approach to the identification of sequence-specific readers for epigenetic DNA modifications on cytosine”
